Compounds with a hit are over-represented: about 4.7% of the library has one in this group of screens.
rCAG RNA binder: binds r(CAG) RNA repeats; r(CAG) RNA repeat, TO-PRO-1 dye displacement fluorescence; inhibition, % at 3 µM; 370,000 tested, 1.3% active; AID 651821;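 active = inhibition above the plate cutoff, the mean of all test compounds on that plate plus 3 SD, cut at about 35% in these data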;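 also: 0% = DMSO alone and 100% = 100 µM mitoxantrone as full dye displacement; higher means more dye released from RNA so lower well fluorescence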
ADAM10 inh: inhibits human ADAM10; O14672; recombinant ADAM10, EDANS/DABCYL FRET peptide cleavage, 3 h; inhibition, % at 7 µM; 370,000 tested, 0.62% active; AID 720582;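 active = inhibition above a per-campaign cutoff equal to the mean of compounds falling between control-based bounds plus 3 SD, cut at about 20% in these data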;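 also: 0% = DMSO wells while the 100% control is not disclosed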
proKLK7 act: activators of human kallikrein-7 zymogen; 370,000 tested, 0.9% active; P49862; activation, % at 7 µM; AID 652039; purified proKLK7, EDANS-DABCYL substrate fluorescence; 100% is mature enzyme control, 0% vehicle;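 active = activation above the mean of all tested compounds plus 3 SD, computed per campaign excluding outliers beyond control limits, cut at about 13% in these data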
Pemphigus Ab inh: inhibitors of pemphigus antibody binding to human desmoglein-3; P32926; DSG3-coupled beads, scFv-anti-DSG3-GFP binding, flow cytometry; active compounds read low; binding (percent of control), % at 10 µM; 310,000 tested, 0.48% active;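 active = binding more than 3 SD below its plate's average and above zero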;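 also: hits lower antibody fragment binding to DSG3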
ADAM17 inh: inhibitors of human ADAM17 | P78536 | recombinant ADAM17, EDANS/DABCYL FRET peptide cleavage | inhibition, % at 6.95 µM | 370,000 tested, 0.83% active;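 active = inhibition above the mean of compounds lying between control limits plus 3 SD, set per campaign, cut at about 8.5% in these data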;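 also: 0% = DMSO-only wells as the low control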
Target sequence (P78536 215-824 limits assumed): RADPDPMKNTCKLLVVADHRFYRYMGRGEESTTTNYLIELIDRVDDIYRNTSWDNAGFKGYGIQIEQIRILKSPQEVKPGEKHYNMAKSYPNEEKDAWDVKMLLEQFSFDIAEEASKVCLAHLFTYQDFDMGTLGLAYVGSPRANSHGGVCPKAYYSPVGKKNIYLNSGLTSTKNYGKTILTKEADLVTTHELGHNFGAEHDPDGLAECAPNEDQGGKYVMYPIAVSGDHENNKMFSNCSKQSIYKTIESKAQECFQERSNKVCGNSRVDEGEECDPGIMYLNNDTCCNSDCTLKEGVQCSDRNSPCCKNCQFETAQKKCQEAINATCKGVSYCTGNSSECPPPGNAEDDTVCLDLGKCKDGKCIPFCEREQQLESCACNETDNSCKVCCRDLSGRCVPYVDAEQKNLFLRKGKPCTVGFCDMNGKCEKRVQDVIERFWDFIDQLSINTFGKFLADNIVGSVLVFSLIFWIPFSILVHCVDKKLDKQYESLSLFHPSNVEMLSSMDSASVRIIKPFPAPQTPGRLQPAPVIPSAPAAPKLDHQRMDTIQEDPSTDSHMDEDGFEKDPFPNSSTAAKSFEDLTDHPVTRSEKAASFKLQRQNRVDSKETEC
MPTP block: inhibitors of mitochondrial permeability transition pore; inhibition, % at 10 µM; isolated mouse mitochondria, Ca2+ swelling absorbance, 30 min; AID 602449; 360,000 tested, 1.4% active;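 active = inhibition of 50% or more, scaled per plate between neutral and stimulator controls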;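 also: 0% = DMSO wells given calcium and 100% = 1 mM EGTA wells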
KLK7 act conf: proKLK7 activation, confirmation; shares compounds with proKLK7 act; purified proKLK7, EDANS-DABCYL substrate fluorescence; scaled: vehicle 0, mature enzyme 100; activation, % at 7 µM; 3,200 tested, 68% active;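 active = activation, as change over the incubation, above the mean of all tested compounds plus 3 SD, cut at about 13% in these data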
EDANS-DABCYL int: fluorescence interference counter-screen for KLK7 activators | shares compounds with proKLK7 act | EDANS-DABCYL substrate fluorescence interference, no enzyme, 4 h; solvent 0%, active enzyme control 100% | activation, % at 7 µM | 3,200 tested, 80% active | AID 686952;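 active = activation above the all-compound mean plus 3 SD, ignoring values outside control-based bounds, cut at about 4.8% in these data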;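 also: value is the 4 h activation minus the activation read at time zero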
The depositor's hits bear a star; i = inactive; x = no result given.

SMILES	rCAG RNA binder	ADAM10 inh	proKLK7 act	Pemphigus Ab inh	ADAM17 inh	MPTP block	KLK7 act conf	EDANS-DABCYL int
O=c1c2ccccc2oc2cc(NCCCN3CCOCC3)ccc12	-5.8	i	74.9*	97.8	i	0.1	64.8*	64.4*
CCCOc1ccc(C2C(C(=O)c3cc4ccccc4o3)=C(O)C(=O)N2c2cc(C)on2)cc1 (centres undefined)	31.3	4.4	-0.8	96.2	-2.0	34.7	x	x
O=C(Nc1ccc(Cl)cc1)NN1CCCCCC1	0.3	-1.5	-0.4	90.0	-1.6	1.1	x	x
Cc1nc2sc(C(=O)c3ccccc3)c(N)c2c(C)c1C	7.4	-9.0	50.4*	100.5	0.2	-2.1	-17.7	-0.2
CC(C)NC(=O)N(C)C[C@@H]1OCCCC[C@@H](C)Oc2ccc(NC(=O)Nc3ccc(F)cc3)cc2C(=O)N([C@H](C)CO)C[C@@H]1C	2.9	0.7	-0.2	x	1.3	-0.3	x	x
CCC(Oc1ccc2c(c1)C(=O)CC(C)(C)O2)C(=O)NCCN1CCCCCC1 (centres undefined)	-0.6	i	129.4*	90.7	i	0.0	48.6*	44.0*
O=C(COC(=O)c1cc(Cl)ccc1O)NCC1CCCO1 (centres undefined)	-3.5	-36.9	46.4*	98.5	-13.6	-0.3	80.4*	82.8*
O=C(OCC(=O)N1CCCC1=O)c1cc(Cl)ccc1O	-9.0	-41.6	32.4*	107.8	-16.1	-1.5	31.5*	32.1*
CNc1cncc(-c2cccnc2)n1	0.7	i	67.2*	x	i	-1.1	75.8*	78.6*
O=C1N/C(=N/S(=O)(=O)c2ccccc2)S/C1=C/c1cccnc1	14.5	0.0	-0.8	94.3	2.4	1.1	x	x
Nc1c(C(=O)NCCc2ccccc2)sc2nc(N3CCOCC3)c3c(c12)CCCC3	7.7	i	151.9*	99.5	-261.5	3.1	-18.8	-21.1
CC(C)n1c(=NC(=O)c2ccco2)c(C#N)cc2c(=O)n3ccccc3cc21	1.2	i	45.2*	101.4	i	-1.3	21.6*	18.8*
Cc1c(CC(=O)N2CCN(C(=O)C3COc4ccccc4O3)CC2)c(=O)oc2c(C)c(O)ccc12 (centres undefined)	3.9	i	39.5*	109.6	i	-0.2	69.8*	69.7*
CCC(=O)N1Cc2cc(C(=O)NCC(F)(F)F)nc(-c3cccc(-c4cncnc4)c3)c2[C@H]1CCO	-2.2	1.2	0.3	x	-0.2	-1.3	x	x
Cc1ccc(S(=O)(=O)CC(=O)Nc2nc(-c3ccccc3)cs2)cc1	7.2	12.9	0.1	94.0	6.1	0.1	x	x
CCOC(=O)c1[nH]c2cc3c(cc2c1NC(=O)CN1CCN(CCO)CC1)OCO3	-4.8	i	49.1*	93.2	i	0.1	25.6*	29.2*
CCNC(=O)C1CCCN(C(=O)c2cc(F)cc(F)c2)CC1 (centres undefined)	2.3	-4.1	0.3	x	-1.4	-3.3	x	x
OC(CSc1ccccc1)CN1CCN(c2ccc(Cl)cc2)CC1 (centres undefined)	2.7	5.1	0.1	93.6	0.5	3.0	x	x
Cc1ccccc1-c1nn[nH]n1	-0.5	6.5	-0.3	108.7	-3.4	1.9	x	x
COC(=O)c1cccc(Cn2ccc3ccc(-c4ccc5ccn(C(=O)C6CC6)c5c4)cc32)c1	18.6	-42.7	-7.5	x	-6.8	x	x	x
CCC(=O)Nc1ccc2c(c1)Cc1cc([N+](=O)[O-])ccc1-2	7.1	-6.5	0.5	127.6	-3.4	-0.1	x	x
COc1ccc(/C=C/C(=O)NC2=NCCS2)cc1OC	-0.8	-180.2	15.1*	110.2	-53.3	-1.8	48.1*	46.8*
CCOc1cccc(=O)c2c(C)n(CC(=O)c3ccccc3)c(C)c12	13.8	0.1	0.2	109.0	-1.7	1.2	x	x
Cc1cc(=O)oc2c3c4c(cc12)OCCN4CCC3	-1.9	i	69.6*	x	i	-1.0	66.7*	63.9*

From PubChem BioAssay
